Assay results: the supplement of paper PMC11732987, “Enantioselective OTUD7B fragment discovery through chemoproteomics screening and high-throughput optimisation” (Communications Chemistry, 2025)

Legend:
Assay in all cases: log2 ratio of Biotin-Ahx-Ub-VS probe labelling (fragment/DMSO); higher = less target engagement (more negative = stronger competition), active = hit call of the paper (q ≤ 0.05, log2 ratio ≤ -1)
Settings in all cases: compound concentration: 200 uM; treatment time: 3 h
[1] = molecular target: T1, USP42 (UniProt Q9H9J4)
T1 sequence (whole entry): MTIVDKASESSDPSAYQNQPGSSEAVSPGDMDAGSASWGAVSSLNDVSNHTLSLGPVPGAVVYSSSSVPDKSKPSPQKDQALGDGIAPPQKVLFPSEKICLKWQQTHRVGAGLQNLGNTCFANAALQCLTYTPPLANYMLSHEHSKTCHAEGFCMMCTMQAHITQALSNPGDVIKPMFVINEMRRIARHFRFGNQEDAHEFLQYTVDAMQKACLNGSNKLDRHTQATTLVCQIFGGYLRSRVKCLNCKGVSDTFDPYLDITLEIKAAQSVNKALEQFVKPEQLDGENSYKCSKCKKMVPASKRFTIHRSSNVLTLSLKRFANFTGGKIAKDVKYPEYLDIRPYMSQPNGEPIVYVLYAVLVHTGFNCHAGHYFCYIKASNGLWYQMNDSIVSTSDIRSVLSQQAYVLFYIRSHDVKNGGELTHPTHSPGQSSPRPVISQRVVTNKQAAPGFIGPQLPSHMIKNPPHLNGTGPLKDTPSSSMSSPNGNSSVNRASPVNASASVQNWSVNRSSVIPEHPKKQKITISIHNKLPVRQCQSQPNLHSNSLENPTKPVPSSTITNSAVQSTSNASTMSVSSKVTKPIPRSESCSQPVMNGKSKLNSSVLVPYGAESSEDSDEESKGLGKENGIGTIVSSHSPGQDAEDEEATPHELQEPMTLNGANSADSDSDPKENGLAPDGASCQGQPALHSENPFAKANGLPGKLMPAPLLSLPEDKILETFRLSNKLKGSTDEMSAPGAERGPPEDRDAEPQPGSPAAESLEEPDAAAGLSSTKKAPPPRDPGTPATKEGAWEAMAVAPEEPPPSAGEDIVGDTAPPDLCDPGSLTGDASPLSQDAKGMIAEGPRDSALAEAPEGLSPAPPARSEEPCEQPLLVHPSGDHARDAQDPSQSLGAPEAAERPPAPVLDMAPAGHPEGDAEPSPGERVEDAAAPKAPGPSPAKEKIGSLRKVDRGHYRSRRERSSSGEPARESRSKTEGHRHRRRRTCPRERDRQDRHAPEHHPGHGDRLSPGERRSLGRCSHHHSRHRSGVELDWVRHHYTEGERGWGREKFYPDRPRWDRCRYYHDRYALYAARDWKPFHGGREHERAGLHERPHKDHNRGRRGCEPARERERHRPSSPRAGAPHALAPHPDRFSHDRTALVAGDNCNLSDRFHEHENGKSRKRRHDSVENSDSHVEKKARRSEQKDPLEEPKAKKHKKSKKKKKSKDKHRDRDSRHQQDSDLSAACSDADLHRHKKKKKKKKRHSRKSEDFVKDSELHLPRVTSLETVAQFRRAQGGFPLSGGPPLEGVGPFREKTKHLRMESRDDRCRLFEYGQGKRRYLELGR
How it was run: (§1)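 HEK293T lysate (495 µg per sample, in Tris/CHAPS/IGEPAL buffer with protease inhibitors) was treated in triplicate with fragment at 200 µM or with DMSO for 3 h. It was then treated with Biotin-Ahx-Ub-VS (0.5 µM final) for 1 h. Labelled DUBs were NeutrAvidin-enriched, digested with LysC and trypsin, and run by diaPASEF LC-MS/MS. Spectronaut label-free quantities were global-median-normalised. Values are average log2 ratios fragment/DMSO by unpaired t-test, using proteins with ≥2 unique peptides.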

[2] = molecular target: USP46 (UniProt P62068)
How it was run: as §1

[3] = molecular target: T2, USP47 (UniProt Q96K76)
T2 sequence (whole entry): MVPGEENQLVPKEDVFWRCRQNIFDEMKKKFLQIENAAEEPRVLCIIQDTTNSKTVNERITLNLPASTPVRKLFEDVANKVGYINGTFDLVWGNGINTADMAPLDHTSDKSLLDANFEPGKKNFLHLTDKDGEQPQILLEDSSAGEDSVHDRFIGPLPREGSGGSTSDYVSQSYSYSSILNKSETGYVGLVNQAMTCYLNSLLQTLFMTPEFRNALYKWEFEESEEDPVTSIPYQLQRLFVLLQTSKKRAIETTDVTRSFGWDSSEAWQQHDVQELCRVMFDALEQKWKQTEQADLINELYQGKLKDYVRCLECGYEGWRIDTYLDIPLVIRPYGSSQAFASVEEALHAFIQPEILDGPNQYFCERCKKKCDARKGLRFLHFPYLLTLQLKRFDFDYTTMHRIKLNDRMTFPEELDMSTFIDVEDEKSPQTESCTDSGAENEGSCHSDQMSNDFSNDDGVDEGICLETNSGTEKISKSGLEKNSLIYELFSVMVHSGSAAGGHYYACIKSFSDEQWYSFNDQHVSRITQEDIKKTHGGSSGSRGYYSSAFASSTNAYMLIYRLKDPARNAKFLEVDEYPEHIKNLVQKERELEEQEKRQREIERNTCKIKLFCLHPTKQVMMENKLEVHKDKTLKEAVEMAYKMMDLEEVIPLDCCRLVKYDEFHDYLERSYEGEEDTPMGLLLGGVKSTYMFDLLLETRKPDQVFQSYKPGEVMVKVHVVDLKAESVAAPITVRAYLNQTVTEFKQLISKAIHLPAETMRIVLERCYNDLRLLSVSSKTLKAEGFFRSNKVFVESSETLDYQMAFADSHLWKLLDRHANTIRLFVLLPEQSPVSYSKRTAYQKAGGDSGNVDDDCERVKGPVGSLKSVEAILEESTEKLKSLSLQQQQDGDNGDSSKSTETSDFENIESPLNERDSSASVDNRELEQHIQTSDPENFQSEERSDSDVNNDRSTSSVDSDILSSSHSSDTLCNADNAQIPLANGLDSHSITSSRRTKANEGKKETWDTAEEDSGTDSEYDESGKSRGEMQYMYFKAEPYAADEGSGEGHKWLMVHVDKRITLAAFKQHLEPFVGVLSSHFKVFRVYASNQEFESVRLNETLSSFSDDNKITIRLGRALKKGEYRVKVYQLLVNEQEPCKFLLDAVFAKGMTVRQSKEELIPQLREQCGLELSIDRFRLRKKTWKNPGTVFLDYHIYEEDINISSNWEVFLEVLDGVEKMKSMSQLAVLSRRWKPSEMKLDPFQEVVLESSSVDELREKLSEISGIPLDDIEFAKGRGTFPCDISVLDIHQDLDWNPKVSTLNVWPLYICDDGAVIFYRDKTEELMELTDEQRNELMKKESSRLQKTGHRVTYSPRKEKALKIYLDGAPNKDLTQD
How it was run: as §1

[4] = molecular target: T3, USP48 (UniProt Q86UV5)
T3 sequence (whole entry): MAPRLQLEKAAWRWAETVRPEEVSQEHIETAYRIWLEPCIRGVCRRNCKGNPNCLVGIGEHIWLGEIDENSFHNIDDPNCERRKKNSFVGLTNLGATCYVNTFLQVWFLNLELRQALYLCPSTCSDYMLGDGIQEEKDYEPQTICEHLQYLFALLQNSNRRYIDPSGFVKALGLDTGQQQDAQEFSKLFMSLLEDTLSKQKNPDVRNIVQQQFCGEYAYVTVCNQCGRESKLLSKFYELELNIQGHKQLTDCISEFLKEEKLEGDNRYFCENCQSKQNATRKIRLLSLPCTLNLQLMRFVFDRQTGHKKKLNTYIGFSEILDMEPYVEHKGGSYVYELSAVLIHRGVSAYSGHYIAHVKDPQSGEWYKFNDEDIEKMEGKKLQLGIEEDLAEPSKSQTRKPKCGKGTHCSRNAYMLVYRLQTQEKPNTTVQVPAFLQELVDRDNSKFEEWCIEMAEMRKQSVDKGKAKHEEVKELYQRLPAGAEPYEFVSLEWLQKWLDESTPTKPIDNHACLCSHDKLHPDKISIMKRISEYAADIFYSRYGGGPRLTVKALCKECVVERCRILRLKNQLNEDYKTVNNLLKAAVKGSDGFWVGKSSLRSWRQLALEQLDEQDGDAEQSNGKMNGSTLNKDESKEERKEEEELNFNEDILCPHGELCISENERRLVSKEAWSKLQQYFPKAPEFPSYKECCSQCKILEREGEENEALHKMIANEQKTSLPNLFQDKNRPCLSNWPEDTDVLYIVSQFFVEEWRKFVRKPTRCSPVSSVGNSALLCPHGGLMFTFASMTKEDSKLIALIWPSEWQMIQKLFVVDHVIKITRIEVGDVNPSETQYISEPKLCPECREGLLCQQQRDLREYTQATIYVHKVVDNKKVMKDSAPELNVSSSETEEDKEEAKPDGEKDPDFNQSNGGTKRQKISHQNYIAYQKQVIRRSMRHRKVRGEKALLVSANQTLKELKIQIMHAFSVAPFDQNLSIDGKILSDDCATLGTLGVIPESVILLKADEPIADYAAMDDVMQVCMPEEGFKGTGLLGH
How it was run: as §1

[5] = molecular target: T4, USP5 (UniProt P45974)
T4 sequence (whole entry): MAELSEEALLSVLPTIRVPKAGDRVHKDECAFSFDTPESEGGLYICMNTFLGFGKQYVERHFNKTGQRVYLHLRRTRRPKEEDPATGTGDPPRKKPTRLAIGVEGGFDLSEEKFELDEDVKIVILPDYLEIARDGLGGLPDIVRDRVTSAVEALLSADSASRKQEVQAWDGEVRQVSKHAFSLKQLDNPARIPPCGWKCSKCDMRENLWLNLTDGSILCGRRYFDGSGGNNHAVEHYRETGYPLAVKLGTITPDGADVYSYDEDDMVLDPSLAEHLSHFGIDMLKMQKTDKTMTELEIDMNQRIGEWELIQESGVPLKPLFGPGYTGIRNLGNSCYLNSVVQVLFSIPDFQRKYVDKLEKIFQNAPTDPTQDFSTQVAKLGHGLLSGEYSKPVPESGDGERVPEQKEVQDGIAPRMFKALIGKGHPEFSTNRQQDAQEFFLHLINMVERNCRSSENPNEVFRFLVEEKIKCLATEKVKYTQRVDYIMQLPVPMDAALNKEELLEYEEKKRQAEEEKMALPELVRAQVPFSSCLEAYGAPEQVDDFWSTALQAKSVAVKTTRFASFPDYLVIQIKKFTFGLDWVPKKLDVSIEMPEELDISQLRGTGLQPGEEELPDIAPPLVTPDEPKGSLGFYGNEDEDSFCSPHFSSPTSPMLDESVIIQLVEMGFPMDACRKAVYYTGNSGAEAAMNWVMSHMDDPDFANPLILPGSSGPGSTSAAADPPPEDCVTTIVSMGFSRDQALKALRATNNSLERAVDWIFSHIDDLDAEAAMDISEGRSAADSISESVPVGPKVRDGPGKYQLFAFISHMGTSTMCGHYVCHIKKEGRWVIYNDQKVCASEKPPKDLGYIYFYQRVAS
How it was run: as §1

[6] = molecular target: USP54 (UniProt Q70EL1)
How it was run: as §1

[7] = molecular target: USP7 (UniProt Q93009)
How it was run: as §1

[8] = molecular target: T5, USP8 (UniProt P40818)
T5 sequence (whole entry): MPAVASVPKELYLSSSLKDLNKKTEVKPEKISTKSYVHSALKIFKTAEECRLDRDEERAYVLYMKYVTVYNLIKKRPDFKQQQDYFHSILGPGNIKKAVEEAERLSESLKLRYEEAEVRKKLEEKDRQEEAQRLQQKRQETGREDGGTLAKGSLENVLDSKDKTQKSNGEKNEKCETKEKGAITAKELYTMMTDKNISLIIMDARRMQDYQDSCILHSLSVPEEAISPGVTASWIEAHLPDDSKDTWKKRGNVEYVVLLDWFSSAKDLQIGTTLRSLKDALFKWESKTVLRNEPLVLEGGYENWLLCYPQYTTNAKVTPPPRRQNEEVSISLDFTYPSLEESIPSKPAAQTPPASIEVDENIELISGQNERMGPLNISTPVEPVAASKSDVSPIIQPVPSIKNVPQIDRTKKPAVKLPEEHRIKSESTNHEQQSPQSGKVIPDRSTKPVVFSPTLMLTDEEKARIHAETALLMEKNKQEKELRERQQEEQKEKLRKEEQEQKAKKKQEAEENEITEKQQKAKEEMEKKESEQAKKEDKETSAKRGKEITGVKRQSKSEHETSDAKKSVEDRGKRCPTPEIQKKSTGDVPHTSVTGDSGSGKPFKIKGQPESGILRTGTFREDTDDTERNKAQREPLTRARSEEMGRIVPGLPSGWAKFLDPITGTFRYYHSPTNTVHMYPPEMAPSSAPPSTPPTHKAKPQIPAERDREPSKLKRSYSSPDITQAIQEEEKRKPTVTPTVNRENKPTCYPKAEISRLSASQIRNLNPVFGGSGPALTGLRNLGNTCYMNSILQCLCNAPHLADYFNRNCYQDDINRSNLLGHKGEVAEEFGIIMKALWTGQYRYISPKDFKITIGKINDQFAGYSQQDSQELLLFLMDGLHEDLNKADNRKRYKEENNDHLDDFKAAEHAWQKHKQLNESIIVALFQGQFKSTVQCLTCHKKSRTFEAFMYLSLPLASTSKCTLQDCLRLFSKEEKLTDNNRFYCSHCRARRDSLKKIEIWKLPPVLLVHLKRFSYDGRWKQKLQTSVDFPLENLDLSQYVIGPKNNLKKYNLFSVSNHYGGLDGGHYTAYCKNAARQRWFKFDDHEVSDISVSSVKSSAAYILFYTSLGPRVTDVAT
How it was run: as §1

Measured: log2 ratio of Biotin-Ahx-Ub-VS probe labelling

USP54, sequence (Q70EL1 whole entry): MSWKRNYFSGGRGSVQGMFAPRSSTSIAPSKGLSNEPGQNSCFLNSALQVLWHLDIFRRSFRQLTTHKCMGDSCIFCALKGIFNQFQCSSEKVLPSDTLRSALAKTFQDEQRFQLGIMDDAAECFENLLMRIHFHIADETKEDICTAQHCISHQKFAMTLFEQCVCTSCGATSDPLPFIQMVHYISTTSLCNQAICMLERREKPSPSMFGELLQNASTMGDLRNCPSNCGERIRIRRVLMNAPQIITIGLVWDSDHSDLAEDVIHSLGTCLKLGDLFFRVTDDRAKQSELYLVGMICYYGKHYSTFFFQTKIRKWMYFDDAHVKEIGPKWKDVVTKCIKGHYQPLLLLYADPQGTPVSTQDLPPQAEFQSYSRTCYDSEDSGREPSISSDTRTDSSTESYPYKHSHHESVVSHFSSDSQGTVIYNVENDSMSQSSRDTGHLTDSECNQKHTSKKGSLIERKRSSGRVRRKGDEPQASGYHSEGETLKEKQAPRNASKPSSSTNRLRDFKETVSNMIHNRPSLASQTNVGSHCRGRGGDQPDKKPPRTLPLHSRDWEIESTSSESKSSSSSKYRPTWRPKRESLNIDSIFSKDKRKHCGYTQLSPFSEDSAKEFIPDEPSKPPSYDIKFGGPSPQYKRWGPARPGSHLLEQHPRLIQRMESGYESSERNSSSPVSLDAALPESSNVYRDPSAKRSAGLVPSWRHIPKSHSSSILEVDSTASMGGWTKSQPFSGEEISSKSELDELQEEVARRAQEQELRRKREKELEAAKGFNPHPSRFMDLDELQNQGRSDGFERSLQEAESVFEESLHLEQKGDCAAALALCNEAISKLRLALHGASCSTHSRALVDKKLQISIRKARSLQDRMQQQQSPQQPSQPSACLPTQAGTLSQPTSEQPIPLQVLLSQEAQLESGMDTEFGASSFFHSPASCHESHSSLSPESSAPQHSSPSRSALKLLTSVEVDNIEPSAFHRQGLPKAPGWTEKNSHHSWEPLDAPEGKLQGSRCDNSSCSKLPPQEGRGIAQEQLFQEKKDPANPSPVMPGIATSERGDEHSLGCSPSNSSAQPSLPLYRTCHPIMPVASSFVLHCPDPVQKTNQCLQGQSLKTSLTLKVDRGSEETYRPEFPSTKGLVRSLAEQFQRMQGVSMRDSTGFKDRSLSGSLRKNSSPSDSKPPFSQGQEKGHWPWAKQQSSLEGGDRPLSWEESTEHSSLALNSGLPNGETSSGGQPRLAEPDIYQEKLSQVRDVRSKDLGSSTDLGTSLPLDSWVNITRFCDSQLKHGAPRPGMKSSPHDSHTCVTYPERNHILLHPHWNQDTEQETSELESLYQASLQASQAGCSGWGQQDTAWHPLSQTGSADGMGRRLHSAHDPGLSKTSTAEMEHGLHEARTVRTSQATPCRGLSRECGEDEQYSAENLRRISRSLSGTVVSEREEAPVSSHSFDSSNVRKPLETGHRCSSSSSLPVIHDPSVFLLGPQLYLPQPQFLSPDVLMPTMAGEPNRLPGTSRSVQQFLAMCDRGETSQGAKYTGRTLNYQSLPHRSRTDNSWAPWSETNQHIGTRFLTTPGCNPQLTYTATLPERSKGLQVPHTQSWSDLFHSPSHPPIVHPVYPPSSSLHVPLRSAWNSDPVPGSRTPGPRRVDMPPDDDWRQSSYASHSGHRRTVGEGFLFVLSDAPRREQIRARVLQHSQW
USP7, sequence (Q93009 whole entry, looked up): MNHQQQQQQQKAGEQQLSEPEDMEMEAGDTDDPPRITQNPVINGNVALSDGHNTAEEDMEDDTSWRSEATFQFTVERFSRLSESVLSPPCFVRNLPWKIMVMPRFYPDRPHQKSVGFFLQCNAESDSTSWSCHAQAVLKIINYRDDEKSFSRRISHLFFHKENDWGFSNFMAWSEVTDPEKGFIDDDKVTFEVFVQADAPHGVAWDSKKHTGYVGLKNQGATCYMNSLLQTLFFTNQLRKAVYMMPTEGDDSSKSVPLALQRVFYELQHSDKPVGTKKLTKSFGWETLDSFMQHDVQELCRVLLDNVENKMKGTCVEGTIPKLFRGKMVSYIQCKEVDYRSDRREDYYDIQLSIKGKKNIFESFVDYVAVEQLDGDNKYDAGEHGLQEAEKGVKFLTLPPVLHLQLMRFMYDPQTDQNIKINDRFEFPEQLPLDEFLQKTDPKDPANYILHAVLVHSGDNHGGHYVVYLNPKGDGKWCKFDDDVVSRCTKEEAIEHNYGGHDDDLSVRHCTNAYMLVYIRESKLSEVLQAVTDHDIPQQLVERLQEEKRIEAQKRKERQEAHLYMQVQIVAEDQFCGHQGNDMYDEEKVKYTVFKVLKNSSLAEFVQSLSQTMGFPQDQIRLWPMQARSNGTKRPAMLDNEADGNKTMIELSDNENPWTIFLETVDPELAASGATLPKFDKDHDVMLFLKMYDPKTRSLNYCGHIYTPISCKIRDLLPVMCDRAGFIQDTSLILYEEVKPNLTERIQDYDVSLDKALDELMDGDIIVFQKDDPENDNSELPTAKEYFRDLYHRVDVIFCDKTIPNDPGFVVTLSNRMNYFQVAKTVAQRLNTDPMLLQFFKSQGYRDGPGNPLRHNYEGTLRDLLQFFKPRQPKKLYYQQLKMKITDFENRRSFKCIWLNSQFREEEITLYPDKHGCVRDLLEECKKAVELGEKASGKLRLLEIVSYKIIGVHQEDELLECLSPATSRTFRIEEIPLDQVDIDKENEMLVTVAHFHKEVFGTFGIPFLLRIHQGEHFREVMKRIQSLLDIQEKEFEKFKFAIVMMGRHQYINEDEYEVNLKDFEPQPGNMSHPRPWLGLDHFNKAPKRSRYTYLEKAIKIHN
USP46, sequence (P62068 whole entry): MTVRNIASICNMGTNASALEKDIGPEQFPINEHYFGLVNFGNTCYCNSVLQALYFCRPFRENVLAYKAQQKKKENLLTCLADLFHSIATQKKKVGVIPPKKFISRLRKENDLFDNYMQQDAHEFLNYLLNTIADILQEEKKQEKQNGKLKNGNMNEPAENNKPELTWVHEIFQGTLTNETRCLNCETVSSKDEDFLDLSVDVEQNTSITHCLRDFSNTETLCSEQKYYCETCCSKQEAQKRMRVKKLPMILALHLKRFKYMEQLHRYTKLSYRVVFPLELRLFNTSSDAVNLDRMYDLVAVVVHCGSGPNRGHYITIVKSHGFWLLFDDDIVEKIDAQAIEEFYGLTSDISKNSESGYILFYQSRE

O=C(CCl)N1CC2(CCOCC2)C1
inactive: [1] -0.145 | [2] 0.00462 | [3] 0.0373 | [4] -0.152 | [5] 0.362 | [6] 0.355 | [7] -0.055 | [8] 0.147
